Experimental data published in PubChem BioAssay AID540358 (NMMLSC, 2011).
Where “and” joins values, the source holds several entries; their conditions need not be identical. Equal entries are not always repeated. Out of some 1,100 compounds screened, about 260 (24%) were called active.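 The calls were made as follows: active = surface receptor percent response at or below 58%, roughly 3 SD from nonfluorescent compounds; inactive = the rest.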 A selection follows.

molecular target: Beta-2 adrenergic receptor (Homo sapiens) (UniProt P07550); assay: agonist-driven loss of surface beta2AR – cell-based, FAP fluorogen, flow cytometry, single point, cherry pick 1, confirmation (AID 540358); conditions: Am2.2-beta2AR cells, at 10 µM, active compounds read low
Sequence (P07550 whole entry, looked up): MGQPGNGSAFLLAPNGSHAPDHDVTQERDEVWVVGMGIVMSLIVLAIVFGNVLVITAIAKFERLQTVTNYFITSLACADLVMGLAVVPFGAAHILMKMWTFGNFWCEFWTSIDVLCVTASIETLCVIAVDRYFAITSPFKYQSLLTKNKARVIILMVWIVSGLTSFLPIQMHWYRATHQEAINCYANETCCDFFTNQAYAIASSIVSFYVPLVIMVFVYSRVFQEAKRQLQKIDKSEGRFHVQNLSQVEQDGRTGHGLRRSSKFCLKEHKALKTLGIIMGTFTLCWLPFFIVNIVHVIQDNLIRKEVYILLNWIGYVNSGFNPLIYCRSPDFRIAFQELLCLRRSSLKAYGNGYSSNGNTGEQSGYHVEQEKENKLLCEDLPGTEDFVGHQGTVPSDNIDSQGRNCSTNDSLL

Percent response (surface receptor), inactive:
CCCCCCCCCCOC(=O)Cn1c(COc2ccc(C)cc2)[n+](C)c2ccccc21 108%
CCOc1ccccc1NC(=O)COc1ccc(S(=O)(=O)N2CCCC2)cc1 128%
CC(CCc1ccccc1)NCC(O)c1cccc([N+](=O)[O-])c1 (stereo unspecified) 119%
CSc1ccc(CCNC(=O)C2CCN(c3nnc(-n4cccc4)s3)CC2)cc1 60.9%
CCN1CCC2(CC1)N=C(c1ccc(F)cc1)C(=S)N2C(=O)c1ccc(C)cc1 92.8%
N#Cc1cccc(NC(=O)COC(=O)c2ccccc2C(=O)c2ccc(Cl)c([N+](=O)[O-])c2)c1 85.9%
COc1ccc(C(CCNCc2ccccc2F)c2ccc(F)cc2)cc1 (stereo unspecified) 109%
CCCOc1ccc(C(=O)C(CCC(CNCC)C(=O)c2ccc(OCCC)cc2)CNCC)cc1 (stereo unspecified) 61%
COc1ccc2c(c1OC)C(=O)OC2Nc1nc(-c2ccccc2)cs1 (stereo unspecified) 99.6%
Cc1ccc(Cl)cc1NC(=O)CN1CCN(S(=O)(=O)N2CCOCC2)CC1 93.5%
OC(CNCc1ccc(Cl)c(Cl)c1)c1ccccc1 (stereo unspecified) 110%
CC(=O)c1ccc(NC(=O)c2ccc3c(Cl)c4c(nc3c2)CCCC4)cc1 66.5%
COc1cc(C#Cc2ccc3cc(CCCO)oc(=O)c3c2)cc(OC)c1 68.2%
C=CCNC(=S)N/N=C/c1ccc(C)s1 110%
CCOc1ccc(NC(=O)COc2ccc(S(=O)(=O)N3CCCC3)cc2)cc1 104%
O=S(=O)(Nc1ccc2[nH]ncc2c1)c1ccccc1Cl 89.6%
CC(=O)Nc1ccc(Nc2c3ccccc3nc3ccccc23)cc1 80.8%
COc1ccc(OC)c(S(=O)(=O)N(C)CC(=O)N2CCN(c3ccccc3)CC2)c1 88.9% and 123%
CCOc1ccccc1N1C(=O)CC(Sc2nccc(C)n2)C1=O (stereo unspecified) 106%
O=C1C(=O)N(CC2COc3ccccc3O2)c2ccccc21 (stereo unspecified) 95.3%
CC(=O)Nc1ccc(CN2CCC(Oc3ccc(C(=O)N4CCCC4)cc3)CC2)cc1 104%
Oc1ccc(N=Cc2sc3ccccc3c2Cl)cc1 101%
COc1ccc(-c2ccnc(SCC(=O)N3CCOCC3)n2)cc1 104%
COc1ccc(-n2nc3c(N4CCC(C(=O)NCc5ccccc5)CC4)nnc(C)c3c2C)cc1 152%
CC(=O)c1cccc(NC(=O)COc2ccc(S(=O)(=O)N3CCOCC3)cc2)c1 120%
Cc1cc(S(=O)(=O)N2CCOCC2)ccc1OCC(=O)Nc1cccc(C(F)(F)F)c1 99%
O=C(Nc1ccc2c(c1)OCCO2)C(c1ccc(F)cc1)N1CCCCC1 (stereo unspecified) 112%
CCCN(CCc1ccccc1)C1CCc2c(O)cccc2C1 (stereo unspecified) 111%
O=C(C1CCN(c2nnc(-n3cccc3)s2)CC1)N1CCc2ccccc2C1 146%

Percent response (surface receptor), active:
COc1ccc(OC)c(NC(=O)c2sc3nc(C)cc(C)c3c2N)c1 34.7%
COc1ccc(S(=O)(=O)N2CCCC(C(=O)Nc3ccc(NC(=O)c4ccccn4)cc3)C2)cc1 (stereo unspecified) 44.1%
Cc1ccc(OCC(=O)Nc2ccc(-c3nc4ncccc4o3)cc2)cc1 38.8% and 23.3%
O=C(NCCCn1ccnc1)C1CCCN(S(=O)(=O)c2cc(Cl)ccc2Cl)C1 (stereo unspecified) 17.8%
Cc1ccc(Sc2cc(N3CCOCC3)nc(-c3ccccc3)n2)cc1 22.9%
CCOC(=O)c1ccc(NC(=O)Cn2nnc(-c3ccc(C)cc3)n2)cc1 12.3% and 4.86%
CSc1ccc(CNC(=O)c2ccc(NC(=O)C3=CSCCO3)cc2)cc1 17.5%
